# Data taken from PubChem BioAssay (NCATS).
# Where “and” joins values, the source holds several entries; their conditions need not be identical. Identical values can stand only once. Records with an inconclusive call do not appear. Calls of active or inactive are those of the source. The call rests on the fitted dose curve.
# Assay: Primary qHTS to identify inhibitors of SARS-CoV-2 cell entry (AID 1645846); further: nearly all actives have a fitted effect of over 45% in size
# Conditions: SARS-CoV-2 pseudovirus cell entry assay, luminescence; activity change, negative = inhibition: at 57.1 µM (top of the series) unless noted; series mostly up to 57.1 µM
# Summary of the method: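 HEK293-ACE2 (Expi293F, stable hACE2), 1500 cells/well, o/n 37C; cpd 23 nL pin, 1 h; MLV-PP w/ SARS-CoV-2-S (Wuhan-Hu-1, Δ19 C-term); 48 h 37C; Bright-Glo luminescence; normalized vs S-PP and bald PP.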
# Potency means the concentration at half of the fitted maximal effect.
SMILES,Potency,"activity change, negative = inhibition"
CCOc1cc(NC(C)=O)ccc1C(=O)OC,inactive,–
COc1c(N2CCNC(C)C2)c(F)cc2c(=O)c(C(=O)O)cn(C3CC3)c12 (stereo not drawn),–,-3.63% and -6.19%
C/C(=C1\CCOC(=O)S1)N(C=O)Cc1cnc(C)nc1N,inactive,–
Cc1ccc(C(=O)Nc2cccc(C(F)(F)F)c2)cc1-c1ccc2nc(NCCN3CCOCC3)ncc2c1,31.6 µM (active),–
CCOc1cc(C(=O)Nc2ccc(Cl)c(-c3nc4ccccc4[nH]3)c2)cc(OCC)c1OCC,25.1 µM (active),–
CC(C)(C)c1nnc(NS(=O)(=O)c2ccccc2)s1,inactive,–
Clc1ccccc1CN1CCc2sccc2C1,inactive,–
CCCCC(CC)COC(=O)c1ccc(N(C)C)cc1 (stereo not drawn),–,4.94%
N[C@H]1C(O)O[C@H](CO)[C@@H](O)[C@@H]1O (stereo partly drawn),–,-23.2%
Cc1c(C)c2c(c(C)c1OC(=O)c1cccnc1)CC[C@@](C)(CCC[C@H](C)CCC[C@H](C)CCCC(C)C)O2,inactive,–
COc1cccc(OC)c1-c1cc(C(=O)NC2(C(=O)O)C3CC4CC(C3)CC2C4)nn1-c1ccnc2cc(Cl)ccc12 (stereo not drawn),inactive,–
O=C(O)c1ccccn1,–,-3.73%
Cc1cn(-c2cc(NC(=O)c3ccc(C)c(Nc4nccc(-c5cccnc5)n4)c3)cc(C(F)(F)F)c2)cn1,–,-29.3%
Cn1c(Nc2ccc(C(F)(F)F)cc2)nc2cc(Oc3ccnc(-c4ncc(C(F)(F)F)[nH]4)c3)ccc21,–,-24.1%
Cn1cncc1[C@@](N)(c1ccc(Cl)cc1)c1ccc2c(c1)c(-c1cccc(Cl)c1)cc(=O)n2C,–,-13%
COc1ccc2c3n(c(=NC(=O)c4cccnc4)nc2c1OC)CCN3,–,-3.67% [at 5.25 µM]
O=C1CCCC2=C1C(c1[nH]ncc1Cl)N=C(Nc1nc3ccccc3o1)N2 (stereo not drawn),–,-4.23%
CCCCCCCCCCCCCC(=O)OC(C)C,inactive,–
O=C(O)CCc1ccc(NCc2cccc(Oc3ccccc3)c2)cc1,–,-10.2%

SMILES,Potency,"activity change, negative = inhibition"
CCNC(=O)c1noc(-c2cc(C(C)C)c(O)cc2O)c1-c1ccc(CN2CCOCC2)cc1,–,-24.6%
O=C(O)CNC(=O)CNC(=O)CNC(=O)CSC(=O)c1ccccc1,–,1.66%
CC(C)(C(=O)NCC(F)(F)C(F)(F)F)C(=O)N[C@@H]1C(=O)Nc2ccccc2-c2ccccc21,–,-16.5%
Cc1ccccc1-n1c(Cn2cnc3c(N)ncnc32)nc2cccc(C)c2c1=O,inactive,–
CC(C)c1ccc2c(c1)c(SC(C)(C)C)c(CC(C)(C)C(=O)O)n2Cc1ccc(Cl)cc1,inactive,–
C[C@@H]1CCN(C(=O)CC#N)C[C@@H]1N(C)c1ncnc2[nH]ccc12,–,-1.42%
CC(=O)NC(C)c1ccc(Oc2ccc(OC(C)C)cc2)cc1 (stereo not drawn),–,-26.1% [at 114 µM]
CC1=C(/C=C/C(C)=C/C=C/C(C)=C/C(=O)O)C(C)(C)CCC1,inactive,–
CC(C)c1ccc(Cn2ccc3c4c(N)nc(NC5CC5)nc4ccc32)cc1,–,-96.8%
O=C(O)[C@@H](c1ccc(OCc2ccc3ccccc3n2)cc1)C1CCCC1,–,-23.5%
O=C(Nc1cccc(C2=NCCN2)c1)Nc1cccc(C2=NCCN2)c1,inactive,–
COc1cc2c(cc1OC)CN(CCc1ccc(NC(=O)c3cccc4c(=O)c5cccc(OC)c5[nH]c34)cc1)CC2,–,-26.4%
CN(C)c1ccc(C2Nc3ccc4ccccc4c3C3=C2C(=O)CC(C)(C)C3)cc1Br (stereo not drawn),–,-8.04%
COc1cc2ncnc(-n3nc(-c4ccccn4)nc3N)c2cc1OC,–,-6.12%
CC(C)[C@H](CO)Nc1nc(Nc2ccc(C(=O)O)c(Cl)c2)c2ncn(C(C)C)c2n1,–,-17.7%
Cc1cnc(Nc2ccc(OCCN3CCCC3)cc2)nc1Nc1cccc(S(=O)(=O)NC(C)(C)C)c1,22.4 µM (active),–
C#Cc1cccc(Nc2ncnc3cc(OC)c(OCCCCCCC(=O)NO)cc23)c1,inactive,–
COCC1(CO)C(=O)C2CCN1CC2 (stereo not drawn),–,-14.4%
COc1ccccc1[C@H](c1cccc2ccccc12)[C@@](C)(C#N)C(=O)N1CCC(c2cccc(C(F)(F)F)c2)CC1,–,-3.93%
